This is a sample that favours compounds with a hit; in the whole collection about 1.4% have one here.
PrP 5UTR inh: inhibition of PrP 5' UTR reporter expression | cell-based PrP 5' UTR mRNA reporter, plate reader | inhibition, % (concentration not given with the values) | 340,000 tested, 0.35% active; in the data active = inhibition above about 52%
RecA intein inh: inhibitors of M. tuberculosis RecA intein splicing. inhibition, % (test concentration not listed). 290,000 tested, 0.75% active. P9WHJ3. AID 2221. cell-free RecA intein splicing, fluorescence; in the data active = inhibition above about 30%
Target sequence (P9WHJ3 whole entry, looked up): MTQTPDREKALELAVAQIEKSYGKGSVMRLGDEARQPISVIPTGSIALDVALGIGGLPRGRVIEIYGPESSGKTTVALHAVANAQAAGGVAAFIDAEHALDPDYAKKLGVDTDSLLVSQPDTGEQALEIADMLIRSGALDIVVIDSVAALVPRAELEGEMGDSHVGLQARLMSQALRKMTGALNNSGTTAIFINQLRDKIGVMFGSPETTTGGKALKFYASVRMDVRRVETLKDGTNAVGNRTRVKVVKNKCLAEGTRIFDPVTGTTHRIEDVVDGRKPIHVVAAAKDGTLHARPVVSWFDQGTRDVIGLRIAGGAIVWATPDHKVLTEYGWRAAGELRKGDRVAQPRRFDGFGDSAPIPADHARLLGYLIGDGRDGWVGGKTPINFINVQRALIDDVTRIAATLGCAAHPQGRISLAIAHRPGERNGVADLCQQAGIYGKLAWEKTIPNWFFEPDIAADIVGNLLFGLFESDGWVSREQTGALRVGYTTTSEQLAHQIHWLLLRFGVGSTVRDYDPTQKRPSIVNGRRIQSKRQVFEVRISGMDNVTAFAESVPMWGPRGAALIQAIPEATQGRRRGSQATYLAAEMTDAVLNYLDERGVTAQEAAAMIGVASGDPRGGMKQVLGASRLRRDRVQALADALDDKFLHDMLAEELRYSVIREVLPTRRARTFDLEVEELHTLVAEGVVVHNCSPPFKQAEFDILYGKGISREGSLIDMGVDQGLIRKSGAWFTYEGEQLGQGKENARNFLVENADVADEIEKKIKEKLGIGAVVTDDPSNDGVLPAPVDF
3CLpro inhibitor: SARS-CoV 3CLpro protease inhibition. P0C6X7. recombinant SARS-CoV 3CLpro, quenched FRET peptide cleavage. inhibition, % at 6 µM. 290,000 tested, 0.14% active. AID 1706; in the data active = inhibition above about 12%
PrPC TRFRET: reduces human prion protein on the cell surface; cell surface PrPC, TR-FRET read-out; inhibition, % at 13.8 µM; 370,000 tested, 0.43% active; AID 720596; in the data active = inhibition above about 24%
BJeLR viability: BJeLR cell viability loss | 300,000 tested, 0.17% active | BJeLR (HRASV12) viability, CellTiter-Glo ATP luminescence, 48 h | inhibition, % (no concentration beside the values); in the data active = inhibition above about 50%
Mtb hypoxia rep: inhibitors of hypoxia-regulated fluorescent reporter in Mycobacterium tuberculosis; M. tuberculosis hypoxia-regulated fluorescent reporter, fluorescence; fluorescence inhibition, % (concentration not given with the values); 300,000 tested, 0.1% active; in the data active = fluorescence inhibition mostly above about 23%, no sharp cut-off; inactive = mostly below about 17%
GFP chromophore: counter-screen: blocks GFP chromophore formation; shares compounds with RecA intein inh; cell-free GFP chromophore formation, fluorescence; EC50, µM; 2,100 tested, 83% active; AID 434968; call rule not given here
A number is an active result.

How did N#Cc1ccc(C23CC4(C2)C(CN(Cc2ccc(-c5ccccc5)cc2)C4c2ccccc2)C3c2ccc(Cl)nc2)cc1 (stereo not given) do in these assays?
Mtb hypoxia rep: inactive

What do the screens show for `CC1CN(C(C)CO)C(=O)c2cc(NC(=O)Nc3ccc(F)cc3)ccc2OC1CN(C)Cc1ccccc1` (stereo not given)?
Mtb hypoxia rep: inactive

What do the screens show for `NS(=O)(=O)c1ccc(NC(=O)CSc2ncnc3ccccc23)cc1`?
PrP 5UTR inh: inactive; RecA intein inh: inactive; 3CLpro inhibitor: inactive; PrPC TRFRET: inactive; BJeLR viability: inactive; Mtb hypoxia rep: inactive

What do the screens show for `CC(=O)OC1CC2C(C)=CC3OC(=O)C(C)C3CC2[C@]1(C)O` (stereo not given in full)?
Mtb hypoxia rep: inactive

Results for Cc1[nH][nH]c(=O)c1C(c1ccc(O)c(Br)c1)c1c(C)[nH][nH]c1=O ?
PrP 5UTR inh: inactive; RecA intein inh: 98; 3CLpro inhibitor: inactive; PrPC TRFRET: inactive; BJeLR viability: inactive; Mtb hypoxia rep: inactive; GFP chromophore: 0.46

Results for O=c1[nH]cc(N=Cc2cc(Cl)cc(Cl)c2O)c(=O)[nH]1 ?
PrP 5UTR inh: inactive; RecA intein inh: 76.8; 3CLpro inhibitor: inactive; PrPC TRFRET: inactive; BJeLR viability: inactive; Mtb hypoxia rep: inactive; GFP chromophore: 13.4

How did O=C1c2cc(F)ccc2-n2c1nc1ccccc1c2=O do in these assays?
PrP 5UTR inh: inactive; RecA intein inh: 94; 3CLpro inhibitor: inactive; PrPC TRFRET: inactive; BJeLR viability: inactive; GFP chromophore: inactive

Results for COc1ccc2c(c1)c(C(=O)NN=Cc1ccc(Cl)cc1)c(C)n2C ?
Mtb hypoxia rep: inactive

Results for CC(/C=N/NC(=O)Cc1cc(=O)[nH][nH]1)=C\c1ccccc1 ?
PrP 5UTR inh: inactive; RecA intein inh: 89; 3CLpro inhibitor: inactive; PrPC TRFRET: inactive; BJeLR viability: inactive; GFP chromophore: 6.7

Results for Cc1ccc(C(=O)Oc2ccc(C(=O)COC(=O)C3CC(=O)N(Cc4ccco4)C3)cc2)cc1 (stereo not given) ?
PrP 5UTR inh: inactive; RecA intein inh: inactive; 3CLpro inhibitor: inactive; BJeLR viability: inactive; Mtb hypoxia rep: inactive

Results for O=C1C(Cl)=C(N2CCOCC2)C(=O)N1c1cccc(C(F)(F)F)c1 ?
PrP 5UTR inh: inactive; RecA intein inh: 90; 3CLpro inhibitor: inactive; PrPC TRFRET: inactive; BJeLR viability: inactive; Mtb hypoxia rep: inactive; GFP chromophore: 2.6

How did N#C/C(=C/c1cccn1-c1cccc(C(=O)O)c1)c1ccc(F)cc1 do in these assays?
PrP 5UTR inh: inactive; RecA intein inh: 44.8; 3CLpro inhibitor: inactive; PrPC TRFRET: inactive; BJeLR viability: inactive; Mtb hypoxia rep: inactive; GFP chromophore: inactive

What do the screens show for `CCOc1ccc2c(c1)-c1c(ssc1=S)C(C)(C)N2`?
PrP 5UTR inh: inactive; RecA intein inh: 51; 3CLpro inhibitor: inactive; BJeLR viability: inactive; Mtb hypoxia rep: inactive; GFP chromophore: 12

How did COc1ccc(C2C=CCN(S(=O)(=O)C=Cc3ccccc3)C(C)C(=O)N2Cc2ccc(F)cc2)cc1 (stereo not given) do in these assays?
Mtb hypoxia rep: inactive

How did CC(C)(c1ccccc1)c1ccc(OCC2CO2)cc1 (stereo not given) do in these assays?
PrP 5UTR inh: inactive; RecA intein inh: 40.6; 3CLpro inhibitor: inactive; PrPC TRFRET: inactive; BJeLR viability: inactive; Mtb hypoxia rep: inactive; GFP chromophore: inactive

What do the screens show for `Cc1c(C(=O)NN)nn(-c2ccc(Cl)cc2)c(=O)c1C#N`?
PrP 5UTR inh: inactive; RecA intein inh: 43; 3CLpro inhibitor: inactive; PrPC TRFRET: inactive; Mtb hypoxia rep: inactive; GFP chromophore: 31

Results for NC(Cc1ccc([N+](=O)[O-])cc1)=NOC(=O)c1ccc(Br)cc1 ?
Mtb hypoxia rep: inactive

Results for O=c1[nH]cc(O)c(=O)[nH]1 ?
PrP 5UTR inh: inactive; RecA intein inh: 89.0; 3CLpro inhibitor: inactive; PrPC TRFRET: inactive; BJeLR viability: inactive; GFP chromophore: 15.2

What do the screens show for `COc1ccccc1/C=C/C1(C(=O)NC2CCCC2)CC(=O)N1c1ccc(F)cc1` (stereo not given)?
PrP 5UTR inh: inactive; RecA intein inh: 57; 3CLpro inhibitor: inactive; PrPC TRFRET: inactive; BJeLR viability: inactive; Mtb hypoxia rep: inactive; GFP chromophore: 22

Results for COC(=O)NN=Cc1ccc(-c2ccccc2Cl)o1 ?
Mtb hypoxia rep: inactive

Results for CCc1ccc(C2CC=C(C(=O)O)C(c3ccc(F)cc3)N2S(=O)(=O)c2ccc(C)cc2)cc1 (stereo not given) ?
Mtb hypoxia rep: inactive

How did O=C(OCn1ncc(Cl)c(Cl)c1=O)c1ccc(F)cc1 do in these assays?
RecA intein inh: 75; 3CLpro inhibitor: inactive; BJeLR viability: inactive; GFP chromophore: 8.1

What do the screens show for `COc1ccc(Nc2cnn(-c3nc4ccccc4s3)c(=O)c2Cl)cc1`?
PrP 5UTR inh: inactive; RecA intein inh: 47.4; 3CLpro inhibitor: inactive; PrPC TRFRET: inactive; BJeLR viability: inactive; Mtb hypoxia rep: inactive; GFP chromophore: 6.74

Results for O=c1[nH]cc(F)c(=O)[nH]1 ?
PrP 5UTR inh: inactive; RecA intein inh: inactive; 3CLpro inhibitor: inactive; PrPC TRFRET: inactive; BJeLR viability: inactive

Results for CCOC(=O)c1c(C)oc2c1c(C=NCCC(=O)O)c(O)c1ccccc12 ?
PrP 5UTR inh: inactive; RecA intein inh: 34; 3CLpro inhibitor: inactive; PrPC TRFRET: inactive; BJeLR viability: inactive; Mtb hypoxia rep: inactive; GFP chromophore: 34

Results for COC1(OC)C(/C=C/c2ccc(Cl)cc2)C(C#N)(C#N)C1(OC)OC (stereo not given) ?
PrP 5UTR inh: inactive; RecA intein inh: 73; 3CLpro inhibitor: inactive; PrPC TRFRET: inactive; BJeLR viability: inactive; GFP chromophore: inactive

What do the screens show for `Nc1ccc(N2CCOCC2)c2nonc12`?
PrP 5UTR inh: inactive; RecA intein inh: 95; 3CLpro inhibitor: inactive; PrPC TRFRET: inactive; BJeLR viability: inactive; Mtb hypoxia rep: inactive; GFP chromophore: 23

Results for CC(C)(C)OC(=O)NCCCCCNC(=O)c1[nH]cnc1C(=O)NC(Cc1ccccc1)C(=O)OCc1ccccc1 (stereo not given) ?
Mtb hypoxia rep: inactive

What do the screens show for `O=C(c1cc(F)c(F)cc1Cl)N1CCN(c2ccc([N+](=O)[O-])c3ncccc23)CC1`?
PrP 5UTR inh: inactive; RecA intein inh: 32; 3CLpro inhibitor: inactive; PrPC TRFRET: inactive; BJeLR viability: inactive; Mtb hypoxia rep: inactive; GFP chromophore: 23

Compound activity (PubChem)
